# Reference: the OligoGym collection
# Biological target: DLAT
# Experiment: pooled miR-30 sensor sort-seq; sequence = guide strand
# Conditions: shRNA
row,Sequence,sensor-assay potency score (higher = more potent)
1,TTCTCCCATATTTACATCGATA,-1.59
2,TTCATTATCTGCAGGGACCAGT,-0.346
3,TTTTTCTACAATGATACAGAGT,-0.634
4,TTTAAATCTGTTACTTCGGTTG,-0.374
5,TAAGTCTCCTTCACTTAGCTTC,-0.196
6,TTCTCTACTGCCAACTTCTTTG,-0.772
7,TGATTTTGTCTTATAACTGTGT,0.275
8,TAGGTGTGATGAGTCCTGCAGG,-0.602
9,TATCTGTGAAGACACCTGTAGG,-1.1
10,TTTCTCTACTGCCAACTTCTTT,-1.09
11,TTGGTGATTCTACCATCTGGTC,-1.07
12,TTGCTAAAGAAACAACATCATT,-1.57

# Biological target: DLGAP2
# Experiment: as above
# Conditions: shRNA
row,Sequence,sensor-assay potency score (higher = more potent)
1,TAGCTGTGACTCCTTGTTCGGA,-0.676
2,TTGTCTGTCGGGCAGGTCCAGG,-1.29
3,TTTACCGAGAATTTCCTCCGAG,0.34
4,TAGATCTCGATGCTGTCCGCGC,-0.416
5,TTGACGTCGTTGTTGCTCTTGG,0.201
6,TTTTTTTGAATGCTACAGCTGG,-0.304
7,ATAGGTGCTGTCGCTGTCCAGG,-0.97
8,TTGTATATGAGACAGCTGCTGT,-0.506
9,TCCTTGTTCGGAAACATCCCGG,-1.01
10,TTGTTCGGAAACATCCCGGGAG,0.236
11,TAGAACGTTTAAAACGTCCGTG,-0.169
12,TTCAACTTCACTGAAGACGGAC,-0.0753

# Biological target: DMBX1
# Experiment: as above
# Conditions: shRNA
row,Sequence,sensor-assay potency score (higher = more potent)
1,TCTGGGTAGTGAGTCTTCTGGA,-0.662
2,TGAACCACACCTGCACCCGGGC,-1.56
3,TTTTACTGTTCAGGGTAGCTGA,-0.522
4,TGGGTAGTGAGTCTTCTGGAAG,-2.04
5,TTGTACATGGCGCTGAGTGAGT,-0.81
6,TGACTGCTCAGACAGACTCAGG,-1.97
7,TTACTGTTCAGGGTAGCTGATG,-1.25
8,TTGAACCACACCTGCACCCGGG,-0.844
9,TGAGCCGTGAACGCTGTGCGGC,-1.33
10,TTCTTCCGGAACTTGGCCCGGC,-0.414
11,TCACGCATCACCACATCTGGGT,0.0309
12,TTCCTTCTGCAGGCTACGCTGC,-1.18

# Biological target: DMKN
# Experiment: as above
# Conditions: shRNA
row,Sequence,sensor-assay potency score (higher = more potent)
1,TTCCTCTCCGCTCTGCAGGGGG,-0.64
2,TTCTGTTTGAAATCCTCCCAGA,-0.45
3,TGACTGAGTACTTCCCACCATA,-1.25
4,TTGGATTTAAAATTCTTCCAGA,0.603
